Results from PubChem BioAssay (NCI).
This is part of a sample that, as a whole, favours compounds with a hit. Of some 83,000 tested, about 20% had one in any assay.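 Single-concentration screen, 48 h exposure, 96-well plates. Endpoint: percent growth. Below 10 = active.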 Values without a mark were called inactive. The source made the active and inactive calls.

Tested on: HL-60(TB) leukemia
Test: NCI-60 one-dose screen, 48 h (100 = growth as untreated, 0 = no growth, -100 = all killed)
Conditions: 10 µM unless noted

Row | Compound | growth
1 | CN1CCN(Cc2ccc(NC(=O)c3cncc(C#Cc4cnc5ccc(Cl)nn45)c3)cc2C(F)(F)F)CC1 | -17.6% (active)
2 | CCCCCCCCCCCCCCCCCC[S+](C)CC (centres undefined) | 13%
3 | C=CC(=O)N1CC2(CCC(n3nc(-c4ccc(Oc5ccccc5)cc4)c4c(N)ncnc43)CC2)C1 | -38.5% (active)
4 | COc1ccc(NC(=O)c2sc3nc(C)c(C(=O)c4ccc(OC)cc4)cc3c2N)cc1 | 6.31% (active)
5 | Cc1ccc2nc(-c3ccc(OCC(=O)N=Nc4c(O)[nH]c5ccccc45)cc3)[nH]c2c1 | 88.9%
6 | O=C(Nc1ccncc1)C(=O)c1cn(S(=O)(=O)c2cccc(Cl)c2)c2ccccc12 | 41.8%
7 | Oc1c(I)cc(I)cc1CN(Cc1ccccn1)Cc1ccccn1 | 2.58% (active)
8 | COC(=O)N/N=C/c1coc2ccc(Cl)cc2c1=O | 105%
9 | Cc1cccc2c1S/C(=C/c1ccc([N+](=O)[O-])cc1)C2=O | 101%
10 | NS(=O)(=O)c1ccc(NC2=C(Cl)C(=O)c3ccccc3C2=O)cc1 | 87.6%
11 | Cc1cccc(N=Cc2ccccc2O)c1C | 87.9%
12 | CCOC(=O)c1nnn(-c2ccccc2)c1C1=CN(C)CCC1 | 84.4%
13 | C=C1c2c(C)nn(-c3ccc(O)cc3)c2N(C)C23C[C@@H]1C1(C)c4c(C)nn(-c5ccc(O)cc5)c4N(C)C(C)(C[C@H]12)C3 (some centres undefined) | 4.76% (active)
14 | COc1cc(/C=C/C(=O)c2c(C)nc3ccccc3c2C)ccc1OCCCOc1cc2c(cc1OC)C(=O)N1CCC[C@H]1C=N2 | -33% (active)
15 | CCCCCCNC(=O)Oc1ccc(/C(=C(\C)c2ccc(OC)cc2)c2ccc(OCCN3CCCCC3)cc2)cc1 | 46.3%
16 | COc1cc(-c2cc(/C=C/C(=O)c3ccc(N)cc3)[nH]n2)cc(OC)c1OC | 13.2%
17 | C=CCOc1ccc2c(C)cc(=O)oc2c1 | 118%
18 | Cc1cc2c(C(C)C)c(O)c(O)c(C=NCc3ccoc3)c2c(O)c1-c1c(C)cc2c(C(C)C)c(O)c(O)c(C=NCc3ccco3)c2c1O | 9.25% (active)
19 | CCOc1ccc(/C=N/Nc2cc(C)nc3ccc(Br)cc23)cc1 | 53.3%
20 | O=c1c(-c2nc3ccccc3[nH]2)cc2ccccc2n1Cc1cn(Cc2ccc(N3CCOCC3)cc2)nn1 | 104%

Row | Compound | growth
21 | COc1ccc(-c2[nH]c3ccc(OC)cc3c2C=C(C#N)C#N)cc1 | -43.1% (active)
22 | [O-]/[N+](=C\c1ccccc1)CC1(O)CCCCC1 | 98.5%
23 | CC1C(C)N(C(=O)CCl)c2ccccc2N1C(=O)CCl (centres undefined) | -56.9% (active)
24 | Cc1[nH]c(-c2nc3ccccc3[nH]2)c(C)c1C(=O)NNc1ccc(Cl)cc1 | 103%
25 | Cc1cccc(C[C@H](NC(=O)Nc2ccc(Cl)cc2F)C(=O)N[C@@H]2C(=O)N3C[C@H](O)C[C@H]3C(=O)N3CCN(C)C[C@H]3C(=O)N[C@@H](C)C(=O)N3C[C@H](C)C[C@H]3C(=O)O[C@H]2C)c1 | 32.8%
26 | O=c1cc(/C(=C2/C=CC=N2)c2ccc[nH]2)c2cc(Cl)ccc2o1 | 85.2%
27 | CCCn1c2cc(OCc3cn(-c4ccc(Cl)cc4)nn3)ccc2c2ccnc(C)c21 | -51.4% (active)
28 | O=[N+]([O-])c1ccc(/C=N\Nc2ccccc2)cc1 | 94.6%
29 | COc1ccc2c(c1)cn1c3ccc(O)cc3[nH]c(=O)c21 | -21.7% (active)
30 | CC(=O)C[n+]1ccccc1Sc1ccc(Cl)cc1 | 28.4%
31 | COc1ccc2c(c1)c(C(=O)c1nc(-c3cn(C)c4ccccc34)no1)cn2C | 92%
32 | NC[C@@](O)(c1ccc(Cl)cc1)c1ccc(-c2cn[nH]c2)cc1 | -42.8% (active)
33 | CO/N=C(/C(=O)NC1C(=O)N2C(C(=O)O)=C(COC(N)=O)CSC12)c1ccco1 (centres undefined) | 109%
34 | O=C1c2ccccc2C(=O)c2c1oc1ccc3ccccc3c21 | 100%
35 | COC(=O)C(C(C[N+](=O)[O-])c1ccccc1)=P(c1ccccc1)(c1ccccc1)c1ccccc1 (centres undefined) | 80.5%
36 | O=C(O)c1ccc(-n2cc(/C=N/Nc3ccc(F)cc3)c(-c3cccc(C(F)(F)F)c3)n2)cc1 | 34.3%
37 | O=C(Nc1cc(Cl)cc(Cl)c1)Oc1c(Cl)c(Cl)c(Cl)c(Cl)c1Cl | 60.9%
38 | CCOC(=O)OCC(=O)[C@@]1(O)CC[C@H]2[C@@H]3CCC4=CC(=O)CC[C@]4(C)[C@H]3[C@@H](O)C[C@@]21C | 108%
39 | Cc1ncc(C(=O)Nc2ccc(CN3CCN(C)CC3)c(C(F)(F)F)c2)cc1C#Cc1ccc(N)nc1 | 17.6%
